The source of these data is article PMC11006913.

Holding throughout (experiment): PBM; 200 nM protein, PBS
What all share (details): dsDNA, one strand shown

Experiment [1] has as its target SHOX (Homo sapiens, UniProt O15266 103-189).
For experiment [2], the target named is SHOX (Homo sapiens, UniProt O15266 103-189, R173C).
In experiment [3] the target is HOXB9 (Homo sapiens, UniProt P17482 171-250, T197M).
Experiment [4] deals with HOXC9 (Homo sapiens, UniProt P31274 178-260, K195R).
The target of the next experiment is T1, VENTX (Homo sapiens, UniProt O95231 78-163).
T1 sequence: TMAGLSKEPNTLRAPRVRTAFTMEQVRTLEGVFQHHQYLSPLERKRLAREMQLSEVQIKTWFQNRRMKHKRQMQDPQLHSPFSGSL

The target in experiment [5] is HOXA7 (Homo sapiens, UniProt P31268 116-202).
Experiment [6] addresses HOXC10 (Homo sapiens, UniProt Q9NYD6 254-340).
Another experiment has as its target T2, PAX4 (Homo sapiens, UniProt O43316 9-242, R200K).
T2 sequence: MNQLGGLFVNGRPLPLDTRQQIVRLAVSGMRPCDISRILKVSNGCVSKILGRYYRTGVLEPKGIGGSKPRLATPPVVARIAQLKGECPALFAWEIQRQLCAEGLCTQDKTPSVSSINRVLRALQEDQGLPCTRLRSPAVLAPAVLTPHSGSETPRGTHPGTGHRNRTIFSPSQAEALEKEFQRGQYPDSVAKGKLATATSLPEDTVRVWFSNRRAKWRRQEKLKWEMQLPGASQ

The target in experiment [7] is HOXB6 (Homo sapiens, UniProt P17509 132-218, K202E).
Experiment [8] deals with HOXB9 (Homo sapiens, UniProt P17482 171-250).
Experiment [9] has as its target HOXC9 (Homo sapiens, UniProt P31274 178-260).
The target in experiment [10] is HOXC9 (Homo sapiens, UniProt P31274 178-260, R193K).
The target in experiment [11] is HOXC10 (Homo sapiens, UniProt Q9NYD6 254-340, K271E).
Experiment [12] deals with HOXD13 (Homo sapiens, UniProt P35453 263-343, T313A).
Experiment [13] deals with HOXB9 (Homo sapiens, UniProt P17482 171-250, R186Q).
Experiment [14] addresses HOXC9 (Homo sapiens, UniProt P31274 178-260, R222W).
In experiment [15] the target is HOXA7 (Homo sapiens, UniProt P31268 116-202, W177C).
Experiment [16] concerns the target HOXB6 (Homo sapiens, UniProt P17509 132-218).
Experiment [17] addresses HOXD13 (Homo sapiens, UniProt P35453 263-343, T313R).
In experiment [18] the target is HOXD13 (Homo sapiens, UniProt P35453 263-343).
Sequence of HOXD13 (Homo sapiens, UniProt P35453 263-343) (P35453 263-343): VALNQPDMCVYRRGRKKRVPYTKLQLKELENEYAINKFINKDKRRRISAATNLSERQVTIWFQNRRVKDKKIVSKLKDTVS

Sequence of HOXA7 (Homo sapiens, UniProt P31268 116-202, W177C) (P31268 116-202 W177C): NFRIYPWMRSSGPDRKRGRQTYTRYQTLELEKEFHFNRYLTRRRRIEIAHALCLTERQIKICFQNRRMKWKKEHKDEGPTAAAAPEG
Sequence of HOXC9 (Homo sapiens, UniProt P31274 178-260, R222W) (P31274 178-260 R222W): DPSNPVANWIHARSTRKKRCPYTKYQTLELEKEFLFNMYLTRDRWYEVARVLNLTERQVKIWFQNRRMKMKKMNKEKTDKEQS
Sequence of HOXD13 (Homo sapiens, UniProt P35453 263-343, T313A) (P35453 263-343 T313A): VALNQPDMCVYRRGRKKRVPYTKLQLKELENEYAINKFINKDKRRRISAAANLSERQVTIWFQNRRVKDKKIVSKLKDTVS
Sequence of HOXC10 (Homo sapiens, UniProt Q9NYD6 254-340) (Q9NYD6 254-340): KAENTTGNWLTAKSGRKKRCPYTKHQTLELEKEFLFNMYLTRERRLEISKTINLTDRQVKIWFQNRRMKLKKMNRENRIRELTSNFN
Sequence of HOXB6 (Homo sapiens, UniProt P17509 132-218, K202E) (P17509 132-218 K202E): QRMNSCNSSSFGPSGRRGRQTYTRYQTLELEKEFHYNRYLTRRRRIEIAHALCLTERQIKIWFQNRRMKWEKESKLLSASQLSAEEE
Sequence of HOXC10 (Homo sapiens, UniProt Q9NYD6 254-340, K271E) (Q9NYD6 254-340 K271E): as the sequence (Q9NYD6 254-340) above, with K18E counted along it
Sequence of SHOX (Homo sapiens, UniProt O15266 103-189) (O15266 103-189): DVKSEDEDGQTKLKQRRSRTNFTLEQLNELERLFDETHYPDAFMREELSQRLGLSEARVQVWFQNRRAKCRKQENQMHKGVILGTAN
Sequence of HOXA7 (Homo sapiens, UniProt P31268 116-202) (P31268 116-202): as the sequence (P31268 116-202 W177C) above, with C62W counted along it
Sequence of HOXC9 (Homo sapiens, UniProt P31274 178-260, K195R) (P31274 178-260 K195R): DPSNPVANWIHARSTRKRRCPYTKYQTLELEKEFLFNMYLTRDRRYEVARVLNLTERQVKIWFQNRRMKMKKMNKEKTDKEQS
Sequence of HOXB9 (Homo sapiens, UniProt P17482 171-250, R186Q) (P17482 171-250 R186Q): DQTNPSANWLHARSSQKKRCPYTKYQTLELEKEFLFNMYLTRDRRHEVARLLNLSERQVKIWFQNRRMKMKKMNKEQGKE
Sequence of HOXB6 (Homo sapiens, UniProt P17509 132-218) (P17509 132-218): as the sequence (P17509 132-218 K202E) above, with E71K counted along it
Sequence of SHOX (Homo sapiens, UniProt O15266 103-189, R173C) (O15266 103-189 R173C): as the sequence (O15266 103-189) above, with R71C counted along it
Sequence of HOXC9 (Homo sapiens, UniProt P31274 178-260, R193K) (P31274 178-260 R193K): as the sequence (P31274 178-260 R222W) above, with R16K, W45R counted along it
Sequence of HOXB9 (Homo sapiens, UniProt P17482 171-250) (P17482 171-250): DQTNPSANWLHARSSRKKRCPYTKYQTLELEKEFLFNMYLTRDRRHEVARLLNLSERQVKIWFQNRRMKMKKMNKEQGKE
Sequence of HOXC9 (Homo sapiens, UniProt P31274 178-260) (P31274 178-260): as the sequence (P31274 178-260 R222W) above, with W45R counted along it
Sequence of HOXB9 (Homo sapiens, UniProt P17482 171-250, T197M) (P17482 171-250 T197M): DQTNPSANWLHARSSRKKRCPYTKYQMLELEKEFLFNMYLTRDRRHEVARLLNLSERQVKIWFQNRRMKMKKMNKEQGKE
Sequence of HOXD13 (Homo sapiens, UniProt P35453 263-343, T313R) (P35453 263-343 T313R): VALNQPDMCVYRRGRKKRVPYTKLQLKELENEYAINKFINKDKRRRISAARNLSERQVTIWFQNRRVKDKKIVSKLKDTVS

Regarding CGCAGGCG, the binding signal with SHOX [1] is 7.28 upbm affinity estimate (log intensity, higher = more binding, comparable within an allelic series); in the experiment with SHOX [2] it was 7.07 upbm affinity estimate (log intensity, higher = more binding, comparable within an allelic series).

Take ATTAATGG: the binding signal with HOXB9 [3] is 10.3 upbm affinity estimate (log intensity, higher = more binding, comparable within an allelic series); in the experiment with HOXC9 [4], 12.9 upbm affinity estimate (log intensity, higher = more binding, comparable within an allelic series); with VENTX, 12.7 upbm affinity estimate (log intensity, higher = more binding, comparable within an allelic series); in the experiment with HOXA7 [5], 12 upbm affinity estimate (log intensity, higher = more binding, comparable within an allelic series); with HOXC10 [6], 12.4 upbm affinity estimate (log intensity, higher = more binding, comparable within an allelic series); in the experiment with PAX4 it was 11.7 upbm affinity estimate (log intensity, higher = more binding, comparable within an allelic series). Moreover, the binding signal in the experiment with HOXB6 [7] is 10.2 upbm affinity estimate (log intensity, higher = more binding, comparable within an allelic series); with HOXB9 [8], 12.3 upbm affinity estimate (log intensity, higher = more binding, comparable within an allelic series); with HOXC9 [9], 12.9 upbm affinity estimate (log intensity, higher = more binding, comparable within an allelic series); in the experiment with HOXC9 [10], 12.9 upbm affinity estimate (log intensity, higher = more binding, comparable within an allelic series); in the experiment with HOXC10 [11], 12.2 upbm affinity estimate (log intensity, higher = more binding, comparable within an allelic series); with HOXD13 [12], 11.6 upbm affinity estimate (log intensity, higher = more binding, comparable within an allelic series). Besides, the binding signal in the experiment with HOXB9 [13] is 12 upbm affinity estimate (log intensity, higher = more binding, comparable within an allelic series); with HOXC9 [14], 11.2 upbm affinity estimate (log intensity, higher = more binding, comparable within an allelic series); with HOXA7 [15], 8.96 upbm affinity estimate (log intensity, higher = more binding, comparable within an allelic series); with HOXB6 [16], 12.4 upbm affinity estimate (log intensity, higher = more binding, comparable within an allelic series).

For CAGGGGGC, the binding signal is 7.1 upbm affinity estimate (log intensity, higher = more binding, comparable within an allelic series) with SHOX [1]; 8.14 upbm affinity estimate (log intensity, higher = more binding, comparable within an allelic series) with VENTX; 7.01 upbm affinity estimate (log intensity, higher = more binding, comparable within an allelic series) with SHOX [2].

Take CCGCAAGG: the binding signal with SHOX [1] was 7.17 upbm affinity estimate (log intensity, higher = more binding, comparable within an allelic series); with HOXD13 [17], 9.53 upbm affinity estimate (log intensity, higher = more binding, comparable within an allelic series); in the experiment with SHOX [2], 7.2 upbm affinity estimate (log intensity, higher = more binding, comparable within an allelic series); with HOXD13 [18], 9.5 upbm affinity estimate (log intensity, higher = more binding, comparable within an allelic series); with HOXD13 [12], 9.67 upbm affinity estimate (log intensity, higher = more binding, comparable within an allelic series).

Turning to GACGCCGC, the binding signal with PAX4 is 9.17 upbm affinity estimate (log intensity, higher = more binding, comparable within an allelic series).

Take AGCCTGGG: the binding signal with SHOX [1] was 7.06 upbm affinity estimate (log intensity, higher = more binding, comparable within an allelic series); with SHOX [2], 7.22 upbm affinity estimate (log intensity, higher = more binding, comparable within an allelic series).

CATTAATG: the binding signal with HOXB9 [3] was 10.3 upbm affinity estimate (log intensity, higher = more binding, comparable within an allelic series); with HOXC9 [4] it was 12.8 upbm affinity estimate (log intensity, higher = more binding, comparable within an allelic series); in the experiment with VENTX, 12.5 upbm affinity estimate (log intensity, higher = more binding, comparable within an allelic series); with HOXA7 [5], 12 upbm affinity estimate (log intensity, higher = more binding, comparable within an allelic series); with HOXC10 [6], 12.3 upbm affinity estimate (log intensity, higher = more binding, comparable within an allelic series); in the experiment with PAX4, 11.8 upbm affinity estimate (log intensity, higher = more binding, comparable within an allelic series). Also, the binding signal with HOXB6 [7] was 10.3 upbm affinity estimate (log intensity, higher = more binding, comparable within an allelic series); with HOXB9 [8] it was 12.1 upbm affinity estimate (log intensity, higher = more binding, comparable within an allelic series); with HOXC9 [9], 12.9 upbm affinity estimate (log intensity, higher = more binding, comparable within an allelic series); with HOXC9 [10] it was 12.8 upbm affinity estimate (log intensity, higher = more binding, comparable within an allelic series); with HOXC10 [11], 12.2 upbm affinity estimate (log intensity, higher = more binding, comparable within an allelic series); with HOXD13 [12], 11.6 upbm affinity estimate (log intensity, higher = more binding, comparable within an allelic series). Also, the binding signal in the experiment with HOXB9 [13] is 11.9 upbm affinity estimate (log intensity, higher = more binding, comparable within an allelic series); with HOXC9 [14], 11 upbm affinity estimate (log intensity, higher = more binding, comparable within an allelic series); with HOXA7 [15] it was 8.9 upbm affinity estimate (log intensity, higher = more binding, comparable within an allelic series); with HOXB6 [16], 12.4 upbm affinity estimate (log intensity, higher = more binding, comparable within an allelic series).

Consider CGAGGGTC, for which the binding signal was 9.55 upbm affinity estimate (log intensity, higher = more binding, comparable within an allelic series) with HOXC9 [4]; 8.99 upbm affinity estimate (log intensity, higher = more binding, comparable within an allelic series) with PAX4; 9.61 upbm affinity estimate (log intensity, higher = more binding, comparable within an allelic series) in the experiment with HOXC9 [9]; 9.61 upbm affinity estimate (log intensity, higher = more binding, comparable within an allelic series) with HOXC9 [10]; 9.69 upbm affinity estimate (log intensity, higher = more binding, comparable within an allelic series) in the experiment with HOXC9 [14].

For CTCATTAA, the binding signal with SHOX [1] is 11.5 upbm affinity estimate (log intensity, higher = more binding, comparable within an allelic series); with HOXB9 [3] it was 10.1 upbm affinity estimate (log intensity, higher = more binding, comparable within an allelic series); with HOXC9 [4], 12.5 upbm affinity estimate (log intensity, higher = more binding, comparable within an allelic series); in the experiment with VENTX it was 12.8 upbm affinity estimate (log intensity, higher = more binding, comparable within an allelic series); in the experiment with HOXA7 [5], 11.5 upbm affinity estimate (log intensity, higher = more binding, comparable within an allelic series); in the experiment with HOXC10 [6], 12.2 upbm affinity estimate (log intensity, higher = more binding, comparable within an allelic series). Moreover, the binding signal is 11.6 upbm affinity estimate (log intensity, higher = more binding, comparable within an allelic series) with PAX4; 9.97 upbm affinity estimate (log intensity, higher = more binding, comparable within an allelic series) with HOXB6 [7]; 11.8 upbm affinity estimate (log intensity, higher = more binding, comparable within an allelic series) in the experiment with HOXB9 [8]; 12.6 upbm affinity estimate (log intensity, higher = more binding, comparable within an allelic series) with HOXC9 [9]; 10.7 upbm affinity estimate (log intensity, higher = more binding, comparable within an allelic series) with HOXD13 [17]; 9.2 upbm affinity estimate (log intensity, higher = more binding, comparable within an allelic series) with SHOX [2]. The binding signal is 12.5 upbm affinity estimate (log intensity, higher = more binding, comparable within an allelic series) with HOXC9 [10]; 11.9 upbm affinity estimate (log intensity, higher = more binding, comparable within an allelic series) with HOXD13 [18]; 12 upbm affinity estimate (log intensity, higher = more binding, comparable within an allelic series) with HOXC10 [11]; 11.7 upbm affinity estimate (log intensity, higher = more binding, comparable within an allelic series) in the experiment with HOXD13 [12]; 11.5 upbm affinity estimate (log intensity, higher = more binding, comparable within an allelic series) with HOXB9 [13]; 10.9 upbm affinity estimate (log intensity, higher = more binding, comparable within an allelic series) with HOXC9 [14]. Besides, the binding signal with HOXA7 [15] was 8.81 upbm affinity estimate (log intensity, higher = more binding, comparable within an allelic series); with HOXB6 [16], 11.9 upbm affinity estimate (log intensity, higher = more binding, comparable within an allelic series).

As for CGTCCCGC, the binding signal with HOXB9 [3] is 8.41 upbm affinity estimate (log intensity, higher = more binding, comparable within an allelic series); in the experiment with VENTX, 7.89 upbm affinity estimate (log intensity, higher = more binding, comparable within an allelic series); with HOXA7 [5], 8.5 upbm affinity estimate (log intensity, higher = more binding, comparable within an allelic series); with PAX4, 9.13 upbm affinity estimate (log intensity, higher = more binding, comparable within an allelic series); with HOXB9 [8], 8.35 upbm affinity estimate (log intensity, higher = more binding, comparable within an allelic series); with HOXB9 [13] it was 8.38 upbm affinity estimate (log intensity, higher = more binding, comparable within an allelic series). The binding signal with HOXA7 [15] is 8.32 upbm affinity estimate (log intensity, higher = more binding, comparable within an allelic series).
